# High-throughput results (PubChem BioAssay)
# Compounds with a hit are over-represented: about 1.2% of the library has one in this group of screens.
# TLR4-MyD88 BLA – blocks binding of human TLR4 to MyD88; O00206+Q99836; HeLa CL3-4 TLR4/MyD88 BLA complementation, FRET ratio; inhibition, % at 8.4 µM; 0.18% of 200,000 active; in the data active means inhibition above about 25%;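 further: 0% = vehicle and 100% = reference inhibitor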
# GC-B act – GC-B (human) receptor activation; P20594; HEK293-GC-B cells, CNP EC30, cGMP TR-FRET; 0% at EC30 CNP, 100% saturating CNP; activation, % at 10 µM; 0.11% of 370,000 active; AID 1920062;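 active means activation at 10 µM reaching about 35% in either raw or pattern-adjusted values, limit read from the data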
# TLR9-MyD88 inh – TLR9-MyD88 interaction inhibition; inhibition, % at 4.98 µM; 0.21% of 340,000 active; CHO BLA complementation TLR9-MyD88, CCF4 FRET ratio;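 active means inhibition above the mean over all tested compounds plus 3 SD, cut at about 21% in these data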;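 further: 0% = DMSO only wells and 100% = clavulanate BLA inhibitor control wells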
# NOD2-RIPK2 inh – blocks binding of human NOD2 to RIPK2; inhibition, % at 4.98 µM; 0.38% of 360,000 active; O43353; CHO BLA complementation NOD2-RIPK2, CCF4 ratio; in the data active means inhibition above about 21%;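 further: 0% = vehicle only and 100% = reference blocker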
# GC-A act – GC-A (human) enzyme activation; P16066; HEK293 GC-A cells, cGMP TR-FRET, EC30 ANP; 0% at EC30 ANP, 100% saturating ANP; activation, % at 10 µM; 0.14% of 370,000 active; in the data active means activation above about 40%
# Target sequence (P16066 whole entry, looked up): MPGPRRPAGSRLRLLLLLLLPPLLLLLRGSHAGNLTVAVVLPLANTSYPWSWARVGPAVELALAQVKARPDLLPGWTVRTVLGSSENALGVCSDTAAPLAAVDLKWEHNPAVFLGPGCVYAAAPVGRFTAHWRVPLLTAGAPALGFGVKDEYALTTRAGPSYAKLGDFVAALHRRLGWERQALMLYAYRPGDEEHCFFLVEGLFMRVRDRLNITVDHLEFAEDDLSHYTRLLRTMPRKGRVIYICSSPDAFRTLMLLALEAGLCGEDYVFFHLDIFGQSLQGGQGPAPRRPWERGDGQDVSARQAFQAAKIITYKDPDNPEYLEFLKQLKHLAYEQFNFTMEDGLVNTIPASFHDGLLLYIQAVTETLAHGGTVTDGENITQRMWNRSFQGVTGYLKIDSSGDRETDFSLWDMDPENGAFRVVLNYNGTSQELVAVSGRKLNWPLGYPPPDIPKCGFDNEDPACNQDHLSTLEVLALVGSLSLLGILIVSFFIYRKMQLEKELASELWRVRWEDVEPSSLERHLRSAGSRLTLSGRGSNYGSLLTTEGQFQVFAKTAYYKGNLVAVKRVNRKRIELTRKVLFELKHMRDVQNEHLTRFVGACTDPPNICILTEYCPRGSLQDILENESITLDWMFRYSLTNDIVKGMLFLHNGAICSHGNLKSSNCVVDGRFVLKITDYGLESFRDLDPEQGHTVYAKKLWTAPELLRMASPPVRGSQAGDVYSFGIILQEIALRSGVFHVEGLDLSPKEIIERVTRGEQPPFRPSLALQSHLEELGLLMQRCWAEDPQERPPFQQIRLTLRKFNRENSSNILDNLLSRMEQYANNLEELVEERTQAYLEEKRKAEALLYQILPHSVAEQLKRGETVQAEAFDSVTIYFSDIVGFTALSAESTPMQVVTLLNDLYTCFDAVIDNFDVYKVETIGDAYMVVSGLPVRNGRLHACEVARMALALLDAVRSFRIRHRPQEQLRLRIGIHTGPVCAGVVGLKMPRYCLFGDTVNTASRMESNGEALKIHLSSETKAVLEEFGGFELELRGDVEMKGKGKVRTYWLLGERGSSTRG
# Neddyl block – blocks human cullin neddylation; P61081+Q13564; 0.58% of 360,000 active; TR-FRET cullin neddylation, biochemical; inhibition, % at 25 µM; in the data active means inhibition above about 36%
# TLR4-MyD88 conf – TLR4-MyD88 interaction inhibition confirmed | shares compounds with TLR4-MyD88 BLA | HeLa CL3-4 BLA complementation, CCF4 FRET ratio | inhibition, % at 8.4 µM | 50% of 350 active | AID 941;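 active means mean inhibition across three repeat runs above about 25% carried over from the earlier screen, limit read from the data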;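 further: plate controls were DMSO only for no effect and clavulanic acid blocking BLA at full dose for full effect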
# BLA inh HeLa – counter-screen for TLR4-MyD88 inhibitors: beta-lactamase reporter inhibitors; 63% of 350 active; shares compounds with TLR4-MyD88 BLA; inhibition, % at 8.4 µM; AID 1237; HeLa BLA reporter, CCF4 FRET ratio;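 active means mean inhibition over three repeats above about 26% taken from the earlier screen, limit read from the data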;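 further: HeLa cells stably expressing beta-lactamase reporter as counterscreen for TLR4-MyD88 inhibitors; 0% = DMSO and 100% = clavulanic acid full inhibition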
# TLR9-MyD88 cf – confirmation of human TLR9-MyD88 binding inhibitors; 51% of 680 active; inhibition, % at 4.98 µM; CHO TLR9/MyD88 BLA complementation, CCF4 FRET ratio; shares compounds with TLR9-MyD88 inh;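 active means mean inhibition across three repeats above about 21% taken from the earlier screen, limit read from the data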;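 further: blue over green emission ratio reports constitutive TLR9 MyD88 association via BLA complementation; 0% = DMSO vehicle wells and 100% = clavulanate BLA inhibitor wells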
# BLA counter-1 – counter-screen for TLR9-MyD88 inhibitors: non-selective beta-lactamase inhibitors; shares compounds with TLR9-MyD88 inh; CHO-BLA cells, CCF4 FRET ratio, BLA reporter; inhibition, % at 4.98 µM; 7% of 680 active; AID 540251;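 active means mean inhibition above a 50% cutoff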;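 further: counterscreen of TLR9-MyD88 hits on CMV-driven BLA in CHO-K1 cells; 0% = DMSO alone and 100% = clavulanate blocking BLA; higher means less blue over green ratio so more BLA blockade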
# TLR9 CHO cytotox – counter-screen for TLR9-MyD88 inhibitors: cytotoxicity in CHO cells | luminescence | inhibition, % at 4.98 µM | shares compounds with TLR9-MyD88 inh | 39% of 680 active; in the data active means inhibition above about 11%
# NOD2 RIPK2 conf – NOD2-RIPK2 interaction inhibition confirmed; AID 624370; inhibition, % at 4.98 µM; shares compounds with NOD2-RIPK2 inh; CHO cells, NOD2-RIPK2 BLA complementation, CCF4 FRET; 70% of 1,200 active;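 active means mean inhibition across replicates above a set limit taken from the earlier primary screen, cut at about 21% in these data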;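 further: 0% = DMSO-only wells and the high end = clavulanate BLA-blocked wells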
# BLA counter-2 – counter-screen for NOD2-RIPK2 interaction inhibitors: BLA reporter. 57% of 1,200 active. inhibition, % at 4.98 µM. AID 624371. shares compounds with NOD2-RIPK2 inh. CHO BLA reporter, CCF4 FRET ratio, counterscreen;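 active means mean inhibition above the low-control mean inhibition plus three low-control SD, cut at about 11% in these data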;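 further: 0% = DMSO only wells and 100% = clavulanate high control wells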
# * = called active by the depositor; x = not tested or not shown.
SMILES,TLR4-MyD88 BLA,GC-B act,TLR9-MyD88 inh,NOD2-RIPK2 inh,GC-A act,Neddyl block,TLR4-MyD88 conf,BLA inh HeLa,TLR9-MyD88 cf,BLA counter-1,TLR9 CHO cytotox,NOD2 RIPK2 conf,BLA counter-2
CCN(CC)c1ccc(/C=c2\sc3nc4ccccc4n3c2=O)c(O)c1,30*,2,34*,37*,0,x,20,50*,21*,37,8,46*,56*
CCCCCC[C@@H](CC)CN(C(=O)Oc1ccccc1)c1ccccc1,x,-2,x,x,-1,x,x,x,x,x,x,x,x
CN(C)CCCN1C(=O)c2cccc3c([N+](=O)[O-])ccc(c23)C1=O,86*,7,70*,82*,1,-11,86*,109*,55*,72*,95*,90*,77*
CCc1ccc(/C(C)=N\Nc2ccc([N+](=O)[O-])cc2)cc1,32*,-2,31*,30*,3,-10,32*,55*,23*,22,-4,41*,46*
C/C(=N\Nc1ccc([N+](=O)[O-])cc1)c1ccco1,29*,-1,30*,25*,-2,-24,27*,42*,14,17,1,36*,41*
CCC(=O)OCCNc1cc(Sc2nc3ccccc3[nH]2)c2nonc2c1[N+](=O)[O-],29*,27,56*,80*,43*,8,20,-10,x,x,x,93*,48*
O=[N+]([O-])c1ccc(-c2nc(-c3cccs3)c(-c3cccs3)[nH]2)cc1,28*,-15,31*,33*,2,-225,23,49*,17,20,4,36*,37*
COCC(=O)N(C)[C@H]1C[C@H]2c3[nH]c4c(-c5ccc6c(c5)OCO6)cccc4c3CCN2C(=O)[C@H]1[C@H](C)O,x,-3,x,x,1,x,x,x,x,x,x,x,x
CC(C)(C)c1ccc(C(=O)Nc2cccc3c(=O)[nH][nH]c(=O)c23)cc1,29*,-1,35*,50*,6,x,28*,51*,18,22,3,42*,48*
O=C(O)c1ccc(-c2sc(Nc3ccccc3)n[n+]2-c2ccc(F)cc2)cc1,x,x,2,1,x,4,x,x,x,x,x,x,x
CCCCN(C)C(=O)CSc1nnc(-c2cccnc2)n1C1CCCCC1,x,-8,x,x,2,x,x,x,x,x,x,x,x
Cc1c(Nc2cc(Cl)c3nonc3c2[N+](=O)[O-])c(=O)n(-c2ccccc2)n1C,38*,37*,50*,84*,15,-23,29*,2,48*,7,98*,56*,31*
CC/C(=N\Nc1ccc([N+](=O)[O-])cc1)c1ccccc1,31*,x,22*,27*,x,-23,18,35*,12,15,1,38*,40*
CC(C)Oc1cc(F)ccc1-c1cc(C(=O)NCc2ccccn2)[nH]n1,x,4,x,-5,-2,5,x,x,x,x,x,x,x
COc1ccc(Cn2cc(COC(=O)NCCc3c[nH]c4ccccc34)nn2)cc1,x,-6,x,x,-3,x,x,x,x,x,x,x,x
